From PubChem BioAssay AID652268 (The Scripps Research Institute Molecular Screening Center, 2013)
Screen size: about 1,600 compounds; about 160 (10%) were called active. Cut-off read from the data, not from the text of the source: active = activation above about 1.3%; inactive = the rest. Only a sample is shown.

Assay: parental HEK293-CNG cell agonism artefacts – fluorescence, high throughput, counter-screen for GalR3 antagonist project (AID 652268)
Details: HEK293-CNG parental cells, cAMP membrane potential fluorescence; at 3 µM; hits give high values; normalised: DMSO wells 0%, forskolin wells 100%
For `COC(=O)c1ccc(/C=N/N2C(C)CCCC2C)cc1` (configuration not stated), the activation was 0.27% (inactive).
For `COc1cc(C(=O)Nn2c(O)c(C3=c4ccccc4=NC3=O)sc2=S)ccc1O`, the activation was -0.64% (inactive).
With `CC(=O)OC(C)C[N+](C)(C)C` (configuration not stated) the activation was 0.43% (inactive).
With `Cc1c(Cl)cccc1NC(=O)CSc1ccc(-c2cccnc2)nn1` the activation was 0.04% (inactive).
With `Cc1c(C=O)c2ccccc2n1CC(=O)O` the activation was 0.2% (inactive).
With `C#Cc1ccc(NC(=O)C2(C)CCN2C(=O)Cc2ccc(-c3ccccc3)cc2)cc1` (configuration not stated) the activation was -0.7% (inactive).
With `c1ccc(Cc2ccc(OCCn3ccnc3)cc2)cc1` the activation was -0.02% (inactive).
For `CN(Cc1cccnc1)C(=O)c1cc(COc2ccc3ncccc3c2)on1`, the activation was -0.15% (inactive).
For `CCOc1ccc(C(C)=O)cc1COC(=O)c1cnc(Cl)c(Cl)c1`, the activation was 4.48% (active).
For `c1coc(CNc2ncnc3ccccc23)c1`, the activation was 0% (inactive).
For `CC(CCc1ccccc1)NCC(O)c1cccc([N+](=O)[O-])c1` (configuration not stated), the activation was 0.27% (inactive).
With `COC(=O)c1cccc([N+](=O)[O-])c1CS(=O)(=O)c1ccc(C)cc1` the activation was -0.01% (inactive).
For `CNC(=O)NC(=O)CSc1nnc(-c2ccc(F)cc2)n1CC1CCCO1` (configuration not stated), the activation was 0.01% (inactive).
For `O=C(CC1C(=O)NCCN1CC(c1ccccc1)c1ccccc1)NCCc1cn[nH]c1` (configuration not stated), the activation was 0.5% (inactive).
For `COc1cc2c(cc1OC)C(c1cccc([N+](=O)[O-])c1)=NCC2`, the activation was 0.46% (inactive).
In the case of `COc1cc(Cl)c(C)cc1NC(=O)[C@@H]1CCCN1C(=O)c1cccs1`, the activation is reported as -0.08% (inactive).
In the case of `COc1ccc(C2Nc3ccccc3C(=O)N2c2ccc(Cl)cc2)cc1Cn1cc([N+](=O)[O-])cn1` (configuration not stated), the activation is reported as -0.27% (inactive).
In the case of `CC1(C)CC(N2CCN(C(c3ccccc3)c3ccccc3)CC2)=CC(=[N+]2CCCCC2)C1`, the activation is reported as 10.7% (active).
With `CCOc1cc(C(=O)N2CCc3cc(OC)c(OC)cc3C2)ccc1OC(F)F` the activation was 1.51% (active).
With `COc1ccc(C(=O)COC(=O)COc2ccc(C)c(C)c2)cc1` the activation was 0.4% (inactive).
With `CSc1nc(N(C)NC(=O)c2cccc(C)c2)c2ccccc2n1` the activation was 2.12% (active).
For `Nc1nonc1-n1nnc(C(=O)N/N=C/c2cc(Br)ccc2O)c1CSC1=NCCS1`, the activation was 0.22% (inactive).
In the case of `CCCOc1ccc(Cc2c(Cl)nc(SC)nc2NC)cc1`, the activation is reported as 1.12% (inactive).
With `NC(=O)c1ccc(NC(=O)COC(=O)C(Cc2ccccc2)NC(=O)c2ccccc2)cc1` (configuration not stated) the activation was -0.37% (inactive).
With `COc1ccc(-c2csc(-c3cccs3)n2)cc1OC` the activation was 0.07% (inactive).
In the case of `COc1cc(NC(=O)c2cc([N+](=O)[O-])ccc2Br)ccc1NC(=O)c1ccco1`, the activation is reported as -0.55% (inactive).
In the case of `CCN(CC(=O)NCc1ccc(Cl)cc1)C(=O)CSc1ccccc1`, the activation is reported as -0.45% (inactive).
In the case of `OC[C@@H]1CN(Cc2ccc(-c3ccccc3)cc2)C[C@H](n2cnc3c(NC4CCCC4)ncnc32)O1`, the activation is reported as -0.91% (inactive).
In the case of `O=C(/C=C/c1c(F)cccc1Cl)Nc1nn[nH]n1`, the activation is reported as 0.23% (inactive).
For `O=C(Nc1ccc(CSc2ccccc2)cc1)c1ccc(CN2CCOCC2)cc1`, the activation was -1.27% (inactive).
With `CCN1/C(=C\c2ccc3ccccc3[n+]2CC)Sc2cc(C)ccc21` the activation was 8.28% (active).
For `CC(C)(CNC(=O)c1ccc(Cl)c(S(=O)(=O)N2CCc3ccccc3C2)c1)N1CCOCC1`, the activation was -0.38% (inactive).
For `CCn1c(-c2cc(OC)ccc2OC)csc1=Nc1c(C)n(C)n(-c2ccccc2)c1=O`, the activation was 0.13% (inactive).
In the case of `O=C(CC(O)(C(F)(F)F)C(F)(F)F)Nc1ccc(Cl)c(Cl)c1`, the activation is reported as 1.84% (active).
For `Cc1nc2ccccc2cc1OCc1ccc(F)cc1`, the activation was 1.08% (inactive).
For `Nc1nc(NCC(=O)O)nc(N2CCCCCC2)c1[N+](=O)[O-]`, the activation was 0.22% (inactive).
With `COc1ccc(NS(=O)(=O)c2ccc(NC(=O)c3ccc(N(C)S(C)(=O)=O)cc3)cc2)cc1` the activation was -0.8% (inactive).
For `CSc1nccc(NC(=O)c2ccc(C(C)(C)C)cc2)n1`, the activation was 0.22% (inactive).
In the case of `COc1ccc(OC)c(NC(=O)CSc2nc(N)c(-c3ccccc3)c(=O)[nH]2)c1`, the activation is reported as 0.95% (inactive).
With `CCOc1ccc(Br)cc1CSC(=N)N` the activation was 3.59% (active).
In the case of `C=CCC1(CC=C)CCCN1C(=O)c1cc(COc2ccc(-n3cncn3)cc2)on1`, the activation is reported as -0.46% (inactive).
In the case of `Cn1cnc([N+](=O)[O-])c1Nc1ccccc1O`, the activation is reported as 0.12% (inactive).
For `CC(=O)N1CCCc2cc(S(=O)(=O)N3CCCC(C(=O)N4CCN(c5cccc(Cl)c5)CC4)C3)ccc21` (configuration not stated), the activation was -1.04% (inactive).
In the case of `Cn1c(N)c(C(=O)COC(=O)c2cnc(Cl)c(Cl)c2)c(=O)n(C)c1=O`, the activation is reported as 0.4% (inactive).
With `CC(=O)c1c(C)[nH]c(C(=O)COC(=O)c2cccc(S(=O)(=O)N(C)c3ccccc3)c2)c1C` the activation was -0.83% (inactive).
For `COc1ccc(-c2[nH]nc3c2C(c2ccncc2)C(C#N)=C(N)O3)cc1` (configuration not stated), the activation was 0.22% (inactive).
With `COCCNC(=O)/C(C#N)=C/c1cccc(OCc2ccccc2)c1` the activation was 0.53% (inactive).
With `Cn1c(CN2CCOCC2)nc2cc(NC(=O)c3ccc(Cl)cc3)ccc21` the activation was 0.05% (inactive).
In the case of `Cn1nccc1C(=O)NC1CCCc2c1cnn2-c1ccc(F)cc1F` (configuration not stated), the activation is reported as -0.59% (inactive).
In the case of `CC(C)[C@@H](C(=O)OCC(=O)c1ccc2c(c1)NC(=O)CO2)N1C(=O)c2ccccc2C1=O`, the activation is reported as 0.06% (inactive).
For `CCOC(=O)c1cc2n(c1C)-c1ccccc1C2=O`, the activation was 0.34% (inactive).
With `Nc1ncnc2c1ncn2C1OC(CO)CC1O` (configuration not stated) the activation was -0.01% (inactive).
In the case of `COc1ccc(N(C(=O)CNC(=O)c2ccco2)C(C(=O)NCC2CCCO2)c2ccccc2)cc1Cl` (configuration not stated), the activation is reported as -0.24% (inactive).
With `O=C(Nc1ccccc1Cl)/C(Cl)=C(\Cl)S(=O)c1ccccc1` (configuration not stated) the activation was 3.18% (active).
In the case of `CCc1ccc(-c2nc(SCC(=O)NC3CCCC3)n[nH]2)cc1`, the activation is reported as 0.04% (inactive).
In the case of `CCOC(=O)c1c(NC(=O)CSc2nccc(=O)[nH]2)sc(C)c1C`, the activation is reported as -1.63% (inactive).
For `O=C(NC(Nc1nc2ccc([N+](=O)[O-])cc2s1)(C(F)(F)F)C(F)(F)F)c1ccccc1`, the activation was 9.23% (active).
With `Cc1ccc(F)cc1NC(=O)Cc1nn(C)c(=O)c2ccccc12` the activation was 0.14% (inactive).
In the case of `COc1ccc(C2CC(=O)Nc3sc(=N)c4c(N)c(C#N)c(N)nc4c32)cc1OC` (configuration not stated), the activation is reported as -0.03% (inactive).
In the case of `C[C@@]12C(=O)N(c3cccc(Br)c3)C(=O)N1[C@H](c1ccc(Cl)cc1)[C@@H]1C(=O)N(C3CCCCC3)C(=O)[C@@H]12`, the activation is reported as -2.49% (inactive).
For `CCCn1nc(C(=O)NNC(=O)CSCC(=O)Nc2cc(C)on2)c2ccccc2c1=O`, the activation was 0.16% (inactive).
For `Cc1ccc(S(=O)(=O)N2CCN(C(=O)COC(=O)c3c(C)cc(C)cc3C)CC2)c(C)c1`, the activation was 0.55% (inactive).
With `CCNC(=S)Nc1ccc(OC(F)(F)F)cc1` the activation was -0.01% (inactive).
For `COc1ccc(CCNc2nc3ccc(C)cc3n3cnnc23)cc1OC`, the activation was 0.25% (inactive).
With `CCCCNC(=O)c1ccccc1NC(=O)C1=C(C)OCCS1` the activation was -0.01% (inactive).
For `COCCN1Cc2cccc(C(=O)Nc3ccccc3OC)c2C1=O`, the activation was 0.15% (inactive).
In the case of `CSc1nc(N)c(C#N)c(-c2ccccc2Cl)c1C#N`, the activation is reported as -0.24% (inactive).
